Data: PubChem BioAssay
The source made the active and inactive calls.

Key:
[1] = tested on: Plasmodium falciparum Sir2 (PF13_0152, Sir2A); test: pfSir2 binders on small-molecule microarrays, primary screen, biochemical, small-molecule microarray, 635 nm fluorescence (AID 1098); conditions: small-molecule microarray binding, fluorescence 635 nm; higher = more signal;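 note: score merges spot fluorescence intensity with its signal-to-noise ratio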
[2] = small-molecule microarray binders of probe aDKK1, primary screen, biochemical, biotinylated probe, 635/667 nm fluorescence (AID 1099); conditions: higher = more signal;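 note: score merges 667nm spot fluorescence with signal to noise across triplicate slides; reference of the scale not given here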
[3] = small-molecule microarray binders of probe aCHRDL2, primary screen, biochemical, biotinylated probe, 635/667 nm fluorescence (AID 1100); conditions: higher = more signal
[4] = splicing luciferase reporter signal modulators, primary screen, spliceosome inhibition project, cell-based, HEK293, splice +/- reporter (AID 1101); conditions: luminescence, 24 h, higher = more signal, called active from +8 up or from −8 down;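 note: HEK293 cells carrying a splicing-competent luciferase reporter gene; test concentration not given here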
[5] = target: Fibroblast growth factor 10 (Homo sapiens) (UniProt O15520); test: FGF10 binders on small-molecule microarrays, primary screen, biochemical, small-molecule microarray, 635 nm fluorescence (AID 1102); conditions: FGF10 binding, fluorescence 635 nm, higher = more signal
[6] = tested on: glycogen synthase kinase-3 (GSK3A per assay name; protocol says GSK3B); test: GSK3 binders on small-molecule microarrays, primary screen, biochemical, small-molecule microarray, 635 nm fluorescence, GSK3A (AID 1103); conditions: small-molecule microarray binding, fluorescence 635 nm; higher = more signal; note: the record names both GSK3A and GSK3B
[7] = target: Epidermal growth factor receptor (Homo sapiens) (UniProt P00533); test: EGFR binders on small-molecule microarrays, primary screen, biochemical, small-molecule microarray, 635 nm fluorescence (AID 1104); conditions: EGFR binding, higher = more signal;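 note: score merges 667 nm emission intensity with spot signal to noise over triplicate slides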
[8] = target: Follistatin-related protein 3 (Homo sapiens) (UniProt O95633); test: FSTL3 binders on small-molecule microarrays, primary screen, biochemical, small-molecule microarray, 635 nm fluorescence (AID 1105); conditions: FSTL3 binding, higher = more signal;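 note: score merges emission near 667 nm and signal to noise per printed spot across three slides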
[9] = target: Dickkopf-related protein 1 (Homo sapiens) (UniProt O94907); test: DKK1 binders on small-molecule microarrays, primary screen, biochemical, small-molecule microarray, 635 nm fluorescence scan (AID 1106); conditions: DKK1 binding, higher = more signal;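 note: score merges emission near 667 nm with signal to noise over three replicate slides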
[10] = tested on: Inhibin beta A chain (activin A); test: INHBA (activin A) binders on microarrays, primary screen, biochemical, small-molecule microarray, 635 nm fluorescence scan (AID 1107); conditions: small-molecule microarray binding, higher = more signal;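 note: mouse activin A protein probed at 4.33 µg/mL on printed slides; score merges bound-protein fluorescence near 667 nm with spot signal-to-noise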

Dickkopf-related protein 1 (Homo sapiens), sequence (O94907 whole entry, looked up): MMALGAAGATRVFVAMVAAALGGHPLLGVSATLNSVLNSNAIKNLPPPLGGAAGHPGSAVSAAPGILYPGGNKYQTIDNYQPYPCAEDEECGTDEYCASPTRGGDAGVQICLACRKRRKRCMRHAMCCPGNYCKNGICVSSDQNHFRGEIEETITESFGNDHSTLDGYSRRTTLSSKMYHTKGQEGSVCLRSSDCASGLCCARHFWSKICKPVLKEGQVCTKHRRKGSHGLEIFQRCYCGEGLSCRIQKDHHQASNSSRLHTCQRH
Follistatin-related protein 3 (Homo sapiens), sequence (O95633 whole entry, looked up): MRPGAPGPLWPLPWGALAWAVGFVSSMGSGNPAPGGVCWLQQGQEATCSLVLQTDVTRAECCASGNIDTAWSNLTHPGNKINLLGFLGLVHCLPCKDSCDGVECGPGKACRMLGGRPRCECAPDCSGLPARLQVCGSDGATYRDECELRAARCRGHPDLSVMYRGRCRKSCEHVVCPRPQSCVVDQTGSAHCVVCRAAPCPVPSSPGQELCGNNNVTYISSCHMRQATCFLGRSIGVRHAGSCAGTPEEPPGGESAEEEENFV
Epidermal growth factor receptor (Homo sapiens), sequence (P00533 whole entry, looked up): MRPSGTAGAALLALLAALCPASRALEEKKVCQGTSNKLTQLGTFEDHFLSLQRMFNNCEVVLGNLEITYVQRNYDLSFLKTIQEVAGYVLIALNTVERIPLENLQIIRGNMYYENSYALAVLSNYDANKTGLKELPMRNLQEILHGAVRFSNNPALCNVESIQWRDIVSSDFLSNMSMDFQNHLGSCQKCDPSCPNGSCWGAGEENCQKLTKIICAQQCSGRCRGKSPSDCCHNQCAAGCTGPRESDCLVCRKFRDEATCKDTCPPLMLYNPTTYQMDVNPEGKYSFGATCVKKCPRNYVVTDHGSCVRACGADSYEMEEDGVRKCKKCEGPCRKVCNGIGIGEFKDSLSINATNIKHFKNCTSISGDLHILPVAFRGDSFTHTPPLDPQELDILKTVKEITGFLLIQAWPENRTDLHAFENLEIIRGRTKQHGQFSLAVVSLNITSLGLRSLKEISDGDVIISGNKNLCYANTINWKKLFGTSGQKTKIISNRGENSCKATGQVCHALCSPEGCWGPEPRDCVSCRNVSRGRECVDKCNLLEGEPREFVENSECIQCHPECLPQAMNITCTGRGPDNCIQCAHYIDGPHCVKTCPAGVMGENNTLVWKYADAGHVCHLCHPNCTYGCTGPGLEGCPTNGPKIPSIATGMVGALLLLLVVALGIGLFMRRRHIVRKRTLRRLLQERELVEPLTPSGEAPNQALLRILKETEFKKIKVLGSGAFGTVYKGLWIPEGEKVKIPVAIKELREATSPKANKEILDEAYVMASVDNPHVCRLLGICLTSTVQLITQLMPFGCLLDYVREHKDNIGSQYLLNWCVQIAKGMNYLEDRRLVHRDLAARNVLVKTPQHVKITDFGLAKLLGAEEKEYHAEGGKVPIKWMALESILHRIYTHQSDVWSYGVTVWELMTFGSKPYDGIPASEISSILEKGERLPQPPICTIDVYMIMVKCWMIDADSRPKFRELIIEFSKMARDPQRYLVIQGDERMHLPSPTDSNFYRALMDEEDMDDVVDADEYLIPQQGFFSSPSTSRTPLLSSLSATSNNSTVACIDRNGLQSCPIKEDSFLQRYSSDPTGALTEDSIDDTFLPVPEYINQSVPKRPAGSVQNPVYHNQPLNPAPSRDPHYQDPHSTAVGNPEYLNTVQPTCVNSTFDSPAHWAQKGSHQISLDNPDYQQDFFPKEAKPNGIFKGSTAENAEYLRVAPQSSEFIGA
Fibroblast growth factor 10 (Homo sapiens), sequence (O15520 whole entry, looked up): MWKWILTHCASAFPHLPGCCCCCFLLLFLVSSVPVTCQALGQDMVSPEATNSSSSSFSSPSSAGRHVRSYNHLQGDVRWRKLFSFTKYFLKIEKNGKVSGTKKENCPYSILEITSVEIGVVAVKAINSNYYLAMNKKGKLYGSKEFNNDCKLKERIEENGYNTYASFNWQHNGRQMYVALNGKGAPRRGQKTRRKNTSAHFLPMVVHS

Compound	composite z-score [1]	composite z-score [2]	composite z-score [3]	z-score [4]	composite z-score [5]	composite z-score [6]	composite z-score [7]	composite z-score [8]	composite z-score [9]	composite z-score [10]
[N-]=[N+]=NCc1ccccc1C[C@]1(C(=O)NCc2ccccc2)N=C(c2ccc(OCCCO)cc2)O[C@H]1c1ccccc1N=[N+]=[N-]	1.3	0.658	1.09	0.00592 (inactive)	0.856	1.12	-0.463	0.188	-0.678	-0.222
C/C=C\[C@@H](NCc1ccccc1Br)[C@@H](O)Cc1ccccc1	0.556	0.41	1.19	-0.307 (inactive)	-1.69	-0.683	-1.37	-1.69	-1.58	0.0067
CCCC[C@H]1OB(O)C[C@H]2C1=C(C)C[C@H]1C(=O)N(C)C(=O)[C@H]12	0.0529	-0.0166	-0.372	0.238 (inactive)	0.944	0.774	0.259	1.27	0.558	0.131
COC(=O)[C@@H]1N=C(c2ccc(OCCCO)cc2)O[C@@H]1c1ccccc1N=[N+]=[N-]	1.47	1.14	1.37	-1.99 (inactive)	0.046	0.981	-0.356	-0.0503	-0.68	1.08
CCc1cc2c(nc1CC)CCN(CCC(C)=NOC[C@@H](O)COCc1ccco1)C2	1.54	0.0564	0.202	-0.0287 (inactive)	0.529	1.3	1.78	1.5	1.7	2.1
CC(CCC(=O)OC[C@H]1O[C@H](C#Cc2ccccc2)C=C[C@@H]1Oc1ccc(C)cc1)=NO[C@@H](C)c1cn([C@H](CO)Cc2ccccc2)nn1	0.737	-0.406	-0.52	-1.62 (inactive)	0.304	-0.28	0.313	0.28	0.256	-0.146
CO[C@H]([C@@H](C)[C@H](OC)c1ccccc1)[C@H](C)[C@@H](OC)[C@H](C)C(C)=O	-0.275	-0.442	-0.117	0.116 (inactive)	0.173	-0.641	-0.577	-0.523	0.345	0.782
COC(=O)[C@@]1(Cc2ccccc2)[C@H]2c3cc(C(=O)N4CCCC4)n(Cc4ccccn4)c3C[C@H]2CN1C(=O)c1ccccc1	1.54	1.52	1.31	-2.15 (inactive)	1.37	1.3	0.204	1.41	0.166	0.456
C=CCOC(=O)[C@H]1[C@@H]2C(=O)O[C@@H](c3ccccc3)[C@@H](c3ccccc3)N2[C@@H](c2ccc(OCCOC(=O)[C@H]3C[C@H]4C(=O)N[C@@H](Cc5ccccc5)C(=O)N4[C@H]3c3ccc(O)cc3)cc2)[C@]12C(=O)Nc1ccccc12	1.4	-0.206	-0.361	0.72 (inactive)	1.15	1.18	0.892	1.22	1.06	-1.01
COC(=O)CC=C[C@@H](C)[C@@H](C=NO[C@@H](C)c1cc(-c2c(C)cc(C)cc2C)no1)OC	-0.677	0.237	1.07	-1.2 (inactive)	-1.72	-1.19	-1.81	-1.67	-2.42	-0.2
C=CCOC(=O)[C@H]1[C@@H]2C(=O)O[C@@H](c3ccccc3)[C@@H](c3ccccc3)N2[C@@H](c2ccc(OCCOC(=O)[C@H]3C[C@H]4C(=O)N5CCC[C@H]5C(=O)N4[C@H]3c3cccc(OCCO)c3)cc2)[C@]12C(=O)Nc1ccc(I)cc12	2.03	2.12	1.36	1.1 (inactive)	1.4	1.37	1.02	1.41	1.22	1.47
O=C1[C@H]2[C@H]3[C@H](O)[C@H](O)CC(=NOCc4ccccc4)[C@@H]3CC[C@H]2C(=O)N1C1CCCCC1	0.991	-0.28	0.218	0.568 (inactive)	-0.069	-0.0273	0.0374	-0.0832	-0.484	-0.28
COCCOC(=O)N1C(=O)[C@@]2(c3ccccc31)[C@H](C(N)=O)[C@H]1C(=O)O[C@H](c3ccccc3)[C@H](c3ccccc3)N1[C@@H]2c1ccccc1OCCO	1.31	0.756	0.799	-0.0592 (inactive)	1.23	0.98	0.483	0.584	0.516	0.617
CCOC(=O)NN=C1C[C@@H](O)[C@@H](O)[C@@H]2[C@@H]3C(=O)N(C[C@@H]4CCCO4)C(=O)[C@@H]3CC[C@@H]12	0.419	-0.147	-0.133	0.104 (inactive)	0.137	0.197	0.364	0.342	-0.0134	-0.0039
CC[C@@H](c1ccccc1)n1c(=O)n2n(c1=O)[C@H]1[C@H](O)[C@@H]3O[C@@H]3C(=NOCC=C(C)CCC=C(C)C)[C@H]1CC2	0.785	-0.156	-0.359	1.95 (inactive)	0.524	0.412	0.446	1.27	0.916	0.619
CC(C)NC(=O)[C@@]1(C)c2ccccc2C(=O)N(Cc2cc(F)cc(C(F)(F)F)c2)[C@H]1c1ccc(CO)cc1	0.442	0.574	0.384	-0.0501 (inactive)	1.27	0.917	0.655	0.57	-0.12	0.858
